Source: PubChem BioAssay (NCI)
About 79,000 compounds went through this panel and 15% of them were active in at least one assay; those are over-represented in the sample as a whole. Active and inactive are the calls of the source. Cut-off read from the data, not from the text of the source: active = growth inhibition above about 70%; inactive = the rest.

How the values were obtained:
[1] = NCI Yeast Anticancer Drug Screen. Data for the wt1 strain (AID 149);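 note: 0% = growth of vehicle-treated wt1 cultures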; settings: S. cerevisiae wt1 strain (SPY 50644) growth inhibition, active compounds read high
Method in brief: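 Readout: yeast growth inhibition, normalised to vehicle controls, in the wt1 strain exposed to test compounds.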

[2] = NCI Yeast Anticancer Drug Screen. Data for the rad50EPP+ strain (AID 151);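 note: 0% = growth of vehicle-treated control cultures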; settings: S. cerevisiae rad50 mutant strain, active compounds read high
Method in brief: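 Yeast strain carrying rad50 alteration (rad50EPP+) exposed to compounds; growth inhibition measured relative to vehicle-treated controls.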

[3] = NCI Yeast Anticancer Drug Screen. Data for the mgt1 strain (AID 153); settings: S. cerevisiae mgt1 mutant growth inhibition, active compounds read high
Method in brief: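 Yeast mgt1 strain (DNA repair/cell-cycle alteration panel) exposed to compounds; growth inhibition measured relative to vehicle-treated controls.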

[4] = NCI Yeast Anticancer Drug Screen. Data for the rad50 strain (AID 155);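 note: 0% = growth of vehicle-only cultures of the same strain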; settings: S. cerevisiae rad50 strain growth inhibition, active compounds read high
Method in brief: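 Compounds were tested on a yeast strain with an engineered DNA damage repair alteration; the reported value is growth inhibition normalised to vehicle treatment.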

[5] = NCI Yeast Anticancer Drug Screen. Data for the mec2-1 strain (AID 157); settings: S. cerevisiae mec2-1 strain, active compounds read high
Method in brief: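 mec2-1 yeast strain, carrying an alteration in DNA damage repair or cell cycle control, was exposed to compounds; growth inhibition was measured relative to vehicle-treated controls.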

[6] = NCI Yeast Anticancer Drug Screen. Data for the rad14 strain (AID 159);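 note: 0% = growth of vehicle-treated control cultures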; settings: S. cerevisiae rad14 strain growth inhibition, active compounds read high
Method in brief: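 Compound-treated yeast with a defined DNA-repair lesion; growth inhibition normalised to vehicle-treated cultures.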

[7] = NCI Yeast Anticancer Drug Screen. Data for the sgs1 mgt1 strain (AID 161);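 note: 0% = growth of cultures given vehicle only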; settings: S. cerevisiae sgs1 mgt1 strain, active compounds read high
Method in brief: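 Growth of a repair-deficient yeast mutant was monitored after compound treatment and expressed as inhibition relative to vehicle-treated cultures.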

[8] = NCI Yeast Anticancer Drug Screen. Data for the CLN2oe strain (AID 163);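 note: 0% = growth of vehicle-only control cultures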; settings: S. cerevisiae CLN2oe strain, active compounds read high
Method in brief: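 Yeast cells carrying a defined cell-cycle control alteration were exposed to test compounds. Growth inhibition was scored against vehicle-treated control cultures.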

[9] = NCI Yeast Anticancer Drug Screen. Data for the cln2 rad14 strain (AID 165);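 note: 0% = growth equal to vehicle treated cultures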; settings: S. cerevisiae cln2 rad14 strain, active compounds read high
Method in brief: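 Yeast carrying cln2 and rad14 alterations (cell cycle control and DNA damage repair) were exposed to compounds. Growth inhibition was measured against vehicle-treated controls.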

[10] = NCI Yeast Anticancer Drug Screen. Data for the bub3 strain (AID 167); settings: S. cerevisiae bub3 mutant strain, active compounds read high
Method in brief: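 Growth of a checkpoint-deficient yeast mutant is measured after compound exposure. Values represent inhibition relative to vehicle.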

[11] = NCI Yeast Anticancer Drug Screen. Data for the wt2 strain (AID 169);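 note: 0% = growth of vehicle-treated yeast cultures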; settings: S. cerevisiae wt2 strain growth inhibition, active compounds read high
Method in brief: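 Yeast cells were exposed to test compounds, and growth inhibition was measured relative to vehicle-treated controls.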

[12] = NCI Yeast Anticancer Drug Screen. Data for the mlh1 strain (AID 171);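 note: 0% = growth of vehicle-treated control cultures of the same strain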; settings: S. cerevisiae mlh1 strain growth inhibition, active compounds read high
Method in brief: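 Yeast carrying a defined genetic alteration in DNA damage repair or cell cycle control were exposed to test compounds. Growth inhibition was measured relative to vehicle-treated controls.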

[13] = NCI Yeast Anticancer Drug Screen. Data for the sgs1 strain (AID 173);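 note: 0% = growth of vehicle-only control cultures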; settings: S. cerevisiae sgs1 mutant, active compounds read high
Method in brief: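 Yeast mutant strains carrying defined defects in DNA damage repair or cell cycle control were exposed to test compounds. Growth inhibition was scored against vehicle-treated controls.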

[14] = NCI Yeast Anticancer Drug Screen. Data for the mlh1 rad18 strain (AID 175); settings: S. cerevisiae mlh1 rad18 strain growth inhibition, active compounds read high
Method in brief: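 Growth inhibition of the yeast strain was measured after compound exposure and expressed relative to vehicle-treated controls. The strain carries defined defects in DNA damage repair.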

[15] = NCI Yeast Anticancer Drug Screen. Data for the rad18 strain (AID 177); settings: S. cerevisiae rad18 mutant growth inhibition, active compounds read high
Method in brief: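 Yeast carrying a defined DNA damage repair alteration were exposed to compounds. Growth inhibition was expressed relative to vehicle-treated controls.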

[16] = at 5.0 µM (retest, dose inferred, filed as 0.5)
[17] = at 50.0 µM (retest, dose inferred, filed as 5.0)

Measured: growth inhibition

O=C(CCC(=O)c1ccc(O)cc1)Oc1ccc(O)cc1
inactive: [1]; at 1.2 µM -2% | [1]; at 3.7 µM 2% | [1]; at 11.0 µM -2% | [1]; at 33.0 µM -2% | [1]; at 100.0 µM 1% | [2]; at 1.2 µM 5% | [2]; at 3.7 µM 9% | [2]; at 11.0 µM 15% | [2]; at 33.0 µM 17% | [2]; at 100.0 µM 24% | [3]; at 1.2 µM 1% | [3]; at 3.7 µM -1% | [3]; at 11.0 µM 2% | [3]; at 33.0 µM 2% | [3]; at 100.0 µM 3% | [4]; at 1.2 µM 2% | [4]; at 3.7 µM 4% | [4]; [16] -13% | [4]; at 11.0 µM 2% | [4]; at 33.0 µM 6% | [4]; [17] 16% | [4]; at 50.0 µM -2.75% | [4]; at 100.0 µM 11% | [5]; at 1.2 µM -1% | [5]; at 3.7 µM 3% | [5]; [16] -2% | [5]; at 11.0 µM 3% | [5]; at 33.0 µM 7% | [5]; [17] -11% | [5]; at 50.0 µM -22.5% | [5]; at 100.0 µM 5% | [6]; at 1.2 µM -1% | [6]; at 3.7 µM -1% | [6]; at 11.0 µM -1% | [6]; at 33.0 µM 1% | [6]; at 100.0 µM 5% | [7]; [16] -8% | [7]; [17] 10% | [7]; at 50.0 µM 2.2% | [8]; at 1.2 µM 3% | [8]; at 3.7 µM -11% | [8]; at 11.0 µM 5% | [8]; at 33.0 µM 3% | [8]; at 100.0 µM 6% | [9]; [16] -9% | [9]; [17] 40% | [9]; at 50.0 µM 8.3% | [10]; at 1.2 µM 12% | [10]; at 3.7 µM 21% | [10]; [16] 18% | [10]; at 11.0 µM 33% | [10]; at 33.0 µM 40% | [10]; [17] 67% | [10]; at 50.0 µM 29.1% | [10]; at 100.0 µM 47% | [11]; at 1.2 µM -1% | [11]; at 3.7 µM -1% | [11]; at 11.0 µM -2% | [11]; at 33.0 µM 1% | [11]; at 100.0 µM -1% | [12]; at 1.2 µM 3% | [12]; at 3.7 µM 0% | [12]; at 11.0 µM 2% | [12]; at 33.0 µM 1% | [12]; at 100.0 µM 4% | [13]; at 1.2 µM 1% | [13]; at 3.7 µM 1% | [13]; at 11.0 µM 1% | [13]; at 33.0 µM 4% | [13]; at 100.0 µM 6% | [14]; [16] -18% | [14]; [17] 25% | [14]; at 50.0 µM 1.35% | [15]; at 1.2 µM 1% | [15]; at 3.7 µM -3% | [15]; at 11.0 µM -4% | [15]; at 33.0 µM -4% | [15]; at 100.0 µM -4%

Cc1cnccc1N=Nc1ccc(N(C)C)cc1
inactive: [1]; at 1.2 µM -5% | [1]; at 3.7 µM -6% | [1]; at 11.0 µM -8% | [1]; at 33.0 µM 1% | [1]; at 100.0 µM 1% | [2]; at 1.2 µM 2% | [2]; at 3.7 µM 3% | [2]; at 11.0 µM 7% | [2]; at 33.0 µM 43% | [3]; at 1.2 µM 2% | [3]; at 3.7 µM -2% | [3]; at 11.0 µM 2% | [3]; at 33.0 µM 31% | [3]; at 100.0 µM 41% | [4]; at 1.2 µM -4% | [4]; at 3.7 µM -4% | [4]; [16] -109% | [4]; at 11.0 µM 13% | [4]; at 33.0 µM 27% | [4]; [17] -2% | [4]; at 100.0 µM 37% | [5]; at 1.2 µM -3% | [5]; at 3.7 µM 1% | [5]; [16] -42% | [5]; at 11.0 µM -21% | [5]; at 33.0 µM -4% | [5]; [17] -34% | [5]; at 50.0 µM 30.9% | [5]; at 100.0 µM 3% | [6]; at 1.2 µM -3% | [6]; at 3.7 µM -5% | [6]; at 11.0 µM 12% | [6]; at 33.0 µM 39% | [6]; at 100.0 µM 51% | [7]; [16] -23% | [7]; [17] 46% | [7]; at 50.0 µM 65.8% | [8]; at 1.2 µM 3% | [8]; at 3.7 µM 8% | [8]; at 11.0 µM 15% | [8]; at 33.0 µM 30% | [8]; at 100.0 µM 30% | [9]; [16] -43% | [9]; [17] -19% | [9]; at 50.0 µM 34% | [10]; at 1.2 µM 8% | [10]; at 3.7 µM 10% | [10]; [16] -33% | [10]; at 11.0 µM 14% | [10]; at 33.0 µM 32% | [10]; [17] 69% | [11]; at 1.2 µM 0% | [11]; at 3.7 µM -1% | [11]; at 11.0 µM 2% | [11]; at 33.0 µM 13% | [11]; at 100.0 µM 4% | [12]; at 1.2 µM -1% | [12]; at 3.7 µM 1% | [12]; at 11.0 µM 0% | [12]; at 33.0 µM 24% | [12]; at 100.0 µM 31% | [13]; at 1.2 µM 2% | [13]; at 3.7 µM 3% | [13]; at 11.0 µM 32% | [13]; at 33.0 µM 52% | [13]; at 100.0 µM 49% | [14]; [16] -95% | [14]; [17] -7% | [14]; at 50.0 µM 36.1% | [15]; at 1.2 µM -4% | [15]; at 3.7 µM -4% | [15]; at 11.0 µM 9% | [15]; at 33.0 µM 25% | [15]; at 100.0 µM 30%
active: [2]; at 100.0 µM 90% | [4]; at 50.0 µM 81.8% | [10]; at 50.0 µM 89% | [10]; at 100.0 µM 79%
